Results with a measured potency or affinity are listed apart. The source made the active and inactive calls. The rule behind the calls is not given here.
Biological target: Peroxisome proliferator-activated receptor gamma (Homo sapiens) (UniProt P37231)
Assay: competitive ligand displacement at PPARg – biochemical, fluorescence polarization, PolarScreen, PPARg partial agonist project, dose response (AID 504453)
Settings: PPARg ligand-binding domain, fluorescence polarization competition; series mostly up to 10 µM

Peroxisome proliferator-activated receptor gamma (Homo sapiens), sequence (P37231 232-505 limits assumed): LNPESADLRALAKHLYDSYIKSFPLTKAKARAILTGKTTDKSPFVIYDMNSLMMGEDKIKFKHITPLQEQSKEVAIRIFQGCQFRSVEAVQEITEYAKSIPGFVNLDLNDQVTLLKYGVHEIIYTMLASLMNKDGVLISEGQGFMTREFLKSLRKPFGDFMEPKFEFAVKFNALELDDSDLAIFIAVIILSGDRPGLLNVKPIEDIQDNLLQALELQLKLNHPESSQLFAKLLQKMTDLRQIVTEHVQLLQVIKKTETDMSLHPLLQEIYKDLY

outcome, inactive:
COc1ccccc1-n1cc(C(=O)c2cc(Cl)ccc2O)cc(C#N)c1=O, Cc1cc(C(=O)CN2C(=O)C(=O)N(Cc3ccccc3)C2=O)c(C)n1-c1ccc2c(c1)OCCO2, COc1ccccc1N1C(=O)C2C(C(=O)c3ccccc3)=NN(c3ccc(C)cc3)C2C1=O (stereo unspecified), O=C(Nc1ccccc1Cl)C(=O)c1cn(CC(=O)N2CCOCC2)c2ccccc12, O=C(C1=C(O)C(=O)N(c2nc3ccc(Cl)cc3s2)C1c1ccco1)c1ccco1 (stereo unspecified), COc1cccc(Cn2nc3c4cc(F)ccc4n(Cc4ccc(F)cc4)cc-3c2=O)c1, CCOc1ccc(C2c3[nH]c4ccccc4c3CCN2Cc2cccn2-c2ncccn2)cc1 (stereo unspecified), COc1ccc2c(c1)c(=O)c(C(=O)c1ccc(C)cc1)cn2CC(=O)Nc1ccc(F)cc1, CN1CCN(S(=O)(=O)c2ccc(Sc3nc4ccccc4[nH]3)c3nsnc23)CC1, O=C(CSc1nc(=O)n(CCN2CCOCC2)c2c1CCCC2)Nc1cccc([N+](=O)[O-])c1, COc1ccc2c(c1)c(=O)c(C(=O)c1ccc(F)cc1)cn2CC(=O)Nc1ccc(F)cc1
